“And” between values parts separate entries of the source, which are not always exact repeats. Equal entries are not always repeated. Compounds without any hit were thinned out: in the full panel of roughly 83,000, 20% have a hit.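 Each cell line was grown in a 96-well plate and treated with one concentration of compound for 48 hours. Values below 10 were considered active.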 Values without a mark were called inactive. The source made the active and inactive calls.
Assays:
Experiment in all cases: NCI-60 one-dose screen, 48 h (100 = growth as untreated, 0 = no growth, -100 = all killed)
Settings in all cases: 10 µM unless noted
SR leukemia = test system: SR leukemia
RPMI-8226 leukemia = test system: RPMI-8226 leukemia
OVCAR-8 ovarian = test system: OVCAR-8 ovarian
OVCAR-5 ovarian = test system: OVCAR-5 ovarian
OVCAR-4 ovarian = test system: OVCAR-4 ovarian
SK-OV-3 ovarian = test system: SK-OV-3 ovarian
IGROV1 ovarian = test system: IGROV1 ovarian
OVCAR-3 ovarian = test system: OVCAR-3 ovarian
HS 578T breast = test system: HS 578T breast
NCI/ADR-RES ovarian = test system: NCI/ADR-RES ovarian
T-47D breast = test system: T-47D breast
BT-549 breast = test system: BT-549 breast
MDA-MB-435 melanoma = test system: MDA-MB-435 melanoma
SW-620 colon = test system: SW-620 colon
MCF7 breast = test system: MCF7 breast
HCT-116 colon = test system: HCT-116 colon
HCC-2998 colon = test system: HCC-2998 colon
KM12 colon = test system: KM12 colon
MDA-MB-468 breast = test system: MDA-MB-468 breast

| Structure (SMILES) | growth (SR leukemia) | growth (RPMI-8226 leukemia) | growth (OVCAR-8 ovarian) | growth (OVCAR-5 ovarian) | growth (OVCAR-4 ovarian) | growth (SK-OV-3 ovarian) | growth (IGROV1 ovarian) | growth (OVCAR-3 ovarian) | growth (HS 578T breast) | growth (NCI/ADR-RES ovarian) | growth (T-47D breast) | growth (BT-549 breast) | growth (MDA-MB-435 melanoma) | growth (SW-620 colon) | growth (MCF7 breast) | growth (HCT-116 colon) | growth (HCC-2998 colon) | growth (KM12 colon) | growth (MDA-MB-468 breast) |
| --- | --- | --- | --- | --- | --- | --- | --- | --- | --- | --- | --- | --- | --- | --- | --- | --- | --- | --- | --- |
| CC(C)C(C(=O)O)n1c(O)c(/C=C2/C=c3cc4c(cc3=NC2=O)OCO4)sc1=S (centres undefined) | 90.5% | 109% | 105% | 110% | 108% | 129% | 109% | 107% | 99.8% | 98.2% | 103% | 111% | 107% | 108% | 90.4% | 108% | 110% | 103% | 101% |
| CCCCCCCCc1ccc(C(=O)Nc2cccc(P(=O)(O)O)c2)cc1 | 87.7% | 96.4% | 99.7% | 116% | 111% | 112% | 108% | 106% | 102% | 101% | 125% | 110% | 103% | 100% | 91.8% | 94.3% | 114% | 103% | 88.7% |
| C/C(=N\N=C\c1cc([N+](=O)[O-])ccc1Cl)c1ccc2c(c1)Nc1ccccc1S2 | 31.3% | 71.7% | 16.6% | 69.4% | -10.7% (active) | 40.4% | 40% | -4% (active) | 27.1% | 55% | 29.7% | 63% | 77.2% | 50% | 63.1% | 11.1% | 90.5% | 89.1% | 34.1% |
| COc1ccccc1C(=O)NN1C(=O)/C(=C/C2=Cc3ccccc3OC2)SC1=S | 92.1% | 88.6% | 99.9% | 109% | 102% | 94.5% | 107% | 107% | 111% | 107% | 104% | 83.6% | 110% | 114% | 92.9% | 95.7% | 117% | 99.5% | 115% |
| COc1ccc(C(=O)/C=C/c2ccc(OCc3ccccc3)c(OC)c2)cc1OC | 8.91% (active) | 9.53% (active) | -1.43% (active) | 4.82% (active) | 25.6% | 83.5% | 23.3% | 25.8% | 75.5% | 19.7% | 30.4% | 12.6% | 30.9% | 10.4% | 10.5% | 12.3% | 15.2% | 16% | 23.8% and 11.1% |
| CCN1C(=O)N(CC)C2NNC(Sc3c(C(=O)O)c4ccccc4n(C4CCCC4)c3=O)=NC21 (centres undefined) | 22.4% | 24.8% | 4.93% (active) | 38.4% | 61.8% | 32.8% | 29.6% | -32.5% (active) | 7.18% (active) | 25.1% | 61.4% | 6.1% (active) | -29.3% (active) | 30.6% | 16.6% | 4.07% (active) | 26.4% | 3.71% (active) | 58.1% |
| O=C1NC(=O)/C(=C/c2ccccc2OCc2cc3ccccc3nc2Cl)S1 | 105% | 93.7% | 68.4% | 112% | 88.2% | 81.7% | 91.5% | 71.7% | 28.8% | 87.6% | 75.3% | 78.7% | 101% | 109% | 74.3% | 108% | 114% | 85.2% | 80.6% |
| S=C(Nc1ccc(OCc2nc3ccccc3[nH]2)cc1)NC1CCCCC1 | 105% | 101% | 95.1% | 117% | 102% | 108% | 107% | 123% | 102% | 106% | 88.5% | 109% | 105% | 120% | 75.3% | 102% | 111% | 82.1% | 107% |
| C#C[C@]1(O)CC[C@H]2[C@@H]3CC=C4c5sc(-c6ccc(O)c(O)c6)nc5CC[C@]4(C)[C@H]3CC[C@@]21C | -25.7% (active) | -50.4% (active) | -77.3% (active) | -87% (active) | -68.1% (active) | -78.2% (active) | -67.4% (active) | -56.3% (active) | -32.6% (active) | -27.2% (active) | -25.7% (active) | -93.3% (active) | -62.3% (active) | -76.6% (active) | -72.8% (active) | -88.8% (active) | -83.9% (active) | -76.3% (active) | -71.7% (active) |
| Nc1nnc(-c2c[nH]c3ccc(Br)cc23)c(-c2c[nH]c3ncc(Br)cc23)n1 | 23.6% | 19.6% | 34.3% | 59% | 33.6% | 37.6% | 22% | 62.4% | 48.8% | 78.6% | 16.7% | 35.4% | 30.3% | 50.2% | 12.3% | 17.1% | 48.5% | 32.6% | 26.1% |
| CN1CCN(/C(=N\c2sc(-c3ccccc3)nc2-c2ccccc2)c2ccccc2)CC1 | 21.1% | 34.6% | 97.6% | 70% | 89.4% | 105% | 82.5% | 111% | 88.7% | 90.4% | 76.2% | 77.5% | 79.7% | 79.5% | 75.1% | 54.4% | 77.5% | 24.5% | 71.6% |
| O=C(COc1ccc(NC(=O)Nc2ccc(Cl)c(Cl)c2)cc1)N=Nc1c(O)[nH]c2ccccc12 | 2.4% (active) | 2.89% (active) | -43.2% (active) | -8.84% (active) | -5.31% (active) | -49.9% (active) | -49% (active) | -78.1% (active) | -9.24% (active) | 80.8% | 11.6% | -38.4% (active) | -63.8% (active) | -62% (active) | -6.27% (active) | -1.24% (active) | -49.3% (active) | -38.3% (active) | -47.7% (active) |
| CC(=O)/C=C/c1cccc2c1C(=O)NC(C)(c1cc3cc(Br)ccc3oc1=O)N2 (centres undefined) | -0.625% (active) | 2.71% (active) | 24.9% | 30.8% | 27.2% | 52.6% | 25.3% | 28.1% | 46.6% | 32.9% | 32% | -8.15% (active) | 42.3% | 32.3% | 13.4% | 15.1% | 23.3% | 25.3% | -6.53% (active) |
| Cn1cc(-c2nnc(N)nc2-c2c[nH]c3ccc(F)cc23)c2cccnc21 | 25.5% | 49.1% | 49.3% | 83.3% | 77.6% | 65.8% | 40.7% | 25.3% | 42% | 72.9% | 40.7% | 34% | -21.8% (active) | 19.3% | 23.6% | 15.1% | 65.8% | 22.3% | 39.1% |
| Cn1cc(-c2cc3nc(-c4c[nH]c5ccc(Br)cc45)cc(N)n3n2)c2ccccc21 | 2.66% (active) | -10.1% (active) | -85.1% (active) | -86.1% (active) | -57% (active) | -66.5% (active) | -57.2% (active) | -40% (active) | -22.5% (active) | -32.8% (active) | -60.8% (active) | -63.6% (active) | -88.6% (active) | -63.5% (active) | -87.2% (active) | -90.6% (active) | -82.4% (active) | -83% (active) | -70.3% (active) |
| CCCSc1nc(NCCc2c[nH]c3ccccc23)c(C#N)c(-c2ccc(OC)cc2)n1 | 4.81% (active) | 23.9% | 67.9% | 82.1% | 61.2% | 90.6% | 91.2% | 82.3% | 42.9% | 47.9% | 15.3% | 83.2% | 62.5% | 42.5% | 7.41% (active) | 20.8% | 48% | 37.1% | 26.4% |

— PubChem BioAssay (NCI)
